# Where “and” joins values, the source holds several entries; their conditions need not be identical. Equal values may be shown once. Some structures have more than one record in an assay (separate samples or runs), and their calls can disagree. Calls of active or inactive are those of the source. Unless noted, the rule behind the calls is not given here.
# How the values were obtained:
# [1] = HepG2 liver cancer cell viability effects, profiling panel, resazurin fluorescence, 24 h, PK04 Diversity Set (AID 1172); details: higher = more signal; note: test concentration not given here
# [2] = basal S. cerevisiae growth modulation, no modifier, primary screen, OD600, strain BY4716, 24 h, basal condition (AID 1173); details: OD600, 24 h, higher = more signal, called active from +8 up or from −8 down
# [3] = MM1S myeloma cell viability, profiling panel, resazurin fluorescence, basal, 24 h, PK04 Diversity Set (AID 1174); details: higher = more signal, called active from +8 up or from −8 down;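 note: MM1S multiple myeloma cell line; test concentration not given here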
# [4] = target: Dihydroorotate dehydrogenase (quinone), mitochondrial (Plasmodium falciparum (isolate 3D7)) (UniProt Q08210); test: PfDHODH enzyme inhibitors, primary screen, biochemical, C-terminal His tag, absorbance 600 nm (AID 1175); details: DCIP absorbance 600 nm, higher = more signal, called active from +8 up or from −8 down;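 note: recombinant parasite enzyme with a five histidine tag at its C terminus; test concentration not given here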
# [5] = P. aeruginosa biofilm formation inhibitors, primary screen, strain PAO1, LB-PBS medium, absorbance 600 nm (AID 1176); note: test concentration not given here; details: P. aeruginosa PAO1 growth/biofilm, A600, 12 h; higher = more signal
# [6] = S. cerevisiae RM11-1a growth modifiers, primary screen, strain RM11-1a, OD600, basal, 24 h (AID 1177); details: OD600, 24 h, higher = more signal, called active from +8 up or from −8 down;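 note: cultures grown under basal conditions with no added stressor; test concentration not given here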
# [7] = E. coli acrAB mutant growth effects, primary screen, E. coli filamentation inducers, strain DRC39, OD650, 24 h (AID 1178); details: higher = more signal, called active from +8 up or from −8 down;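 note: growth measured as culture turbidity by optical density at 650 nm; test concentration not given here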
# [8] = E. coli acrAB mutant growth effects, primary screen, E. coli filamentation inducers, strain DRC39, OD650, 48 h (AID 1179);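 note: screen aims at cell division blockers that make cells filament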; details: E. coli DRC39 delta-acrAB growth, higher = more signal, called active from +8 up or from −8 down
# [9] = RPMI8226 myeloma cell viability, profiling panel, resazurin fluorescence, basal, 24 h, PK04 Diversity Set (AID 1180); details: higher = more signal;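 note: RPMI8826 multiple myeloma cell line at 5000 cells per well; test concentration not given here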
# [10] = target: E3 ubiquitin-protein ligase XIAP (Homo sapiens) (UniProt P98170); test: XIAP binders, primary screen, biophysical, small-molecule microarray, fluorescence 635 nm (AID 1181); details: small-molecule microarray binding, higher = more signal;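 note: score merges 667 nm emission and signal to noise over triplicate slides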
# E3 ubiquitin-protein ligase XIAP (Homo sapiens), sequence (P98170 whole entry, looked up): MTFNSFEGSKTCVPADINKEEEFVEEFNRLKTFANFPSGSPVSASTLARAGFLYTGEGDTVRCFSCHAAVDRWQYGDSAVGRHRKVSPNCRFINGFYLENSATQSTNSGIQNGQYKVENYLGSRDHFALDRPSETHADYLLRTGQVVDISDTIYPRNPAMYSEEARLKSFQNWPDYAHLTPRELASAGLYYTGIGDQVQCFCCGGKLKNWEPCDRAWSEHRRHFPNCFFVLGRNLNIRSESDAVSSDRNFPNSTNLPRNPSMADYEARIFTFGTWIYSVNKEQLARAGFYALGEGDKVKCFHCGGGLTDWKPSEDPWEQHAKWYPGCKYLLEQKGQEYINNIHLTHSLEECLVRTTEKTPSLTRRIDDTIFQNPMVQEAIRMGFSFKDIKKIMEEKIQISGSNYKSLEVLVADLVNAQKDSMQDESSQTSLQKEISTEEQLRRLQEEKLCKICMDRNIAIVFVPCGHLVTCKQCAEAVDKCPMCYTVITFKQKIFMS
# Dihydroorotate dehydrogenase (quinone), mitochondrial (Plasmodium falciparum (isolate 3D7)), sequence (Q08210 whole entry, looked up): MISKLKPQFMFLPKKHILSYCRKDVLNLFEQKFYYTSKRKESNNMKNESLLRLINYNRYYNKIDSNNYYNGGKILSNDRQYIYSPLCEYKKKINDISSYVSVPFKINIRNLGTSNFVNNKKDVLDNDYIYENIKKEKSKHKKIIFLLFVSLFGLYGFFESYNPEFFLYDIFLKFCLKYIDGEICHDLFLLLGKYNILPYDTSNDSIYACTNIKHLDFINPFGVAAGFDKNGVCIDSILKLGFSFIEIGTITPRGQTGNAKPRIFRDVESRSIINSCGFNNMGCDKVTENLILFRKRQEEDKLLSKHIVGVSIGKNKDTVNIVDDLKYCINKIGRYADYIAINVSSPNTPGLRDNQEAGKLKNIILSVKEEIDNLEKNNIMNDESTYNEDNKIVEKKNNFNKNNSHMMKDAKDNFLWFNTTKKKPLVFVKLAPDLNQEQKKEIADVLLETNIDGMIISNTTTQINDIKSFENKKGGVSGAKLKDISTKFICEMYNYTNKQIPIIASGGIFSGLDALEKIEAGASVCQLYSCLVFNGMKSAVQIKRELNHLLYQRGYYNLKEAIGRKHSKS
Compound,z-score [1],z-score [2],z-score [3],composite z-score [4],z-score [5],z-score [6],z-score [7],z-score [8],z-score [9],composite z-score [10]
CO[C@@H]1C=CCC(=O)N2CCC[C@H]2C(=O)OC[C@H](C)C(=O)OC[C@H]1C,0.445,-0.774 (inactive),-0.694 (inactive),0.634 (inactive),-0.72 (inactive),0.134 (inactive),1.08 (inactive),0.858 (inactive),0.312,0.0595
CCOC(=O)C[C@H]1[C@H](OC(=O)c2ccccc2-c2ccccc2)[C@@H](NC(=O)Cc2ccc(OC)cc2)c2cc(OCCCO)ccc2N1C(=O)c1ccc2ccccc2n1,0.528 and 0.85,-1.31 (inactive) and -0.5 (inactive),1.19 (inactive) and 0.644 (inactive),0.34 (inactive) and 0.282 (inactive),0.456 (inactive),-0.484 (inactive) and -0.0944 (inactive),2.5 (inactive) and 0.544 (inactive),1.25 (inactive) and 0.422 (inactive),-0.0946 and 0.108,-0.289 and 0.299
Cc1ccc(S(=O)(=O)OC[C@@H]2CN3[C@@H](CC[C@@H](C)[C@@H]3c3ccc(Br)cc3)C(=O)O2)cc1,-0.928 and 0.711,0.212 (inactive) and 0.117 (inactive),0.0032 (inactive) and 0.781 (inactive),-0.559 (inactive) and 0.188 (inactive),0.487 (inactive) and -0.139 (inactive),-0.0273 (inactive) and 0.72 (inactive),0.393 (inactive) and -1.04 (inactive),0.521 (inactive) and -0.956 (inactive),-0.109 and 0.607,1.69 and -0.0599
O=C1C[C@]2(c3ccc([N+](=O)[O-])cc3)C(=O)N(Cc3ccccc3)c3cc(CO)ccc3[C@H]2N1C1CCCCC1,0.981 and -0.766,-0.0998 (inactive) and -0.919 (inactive),0.0351 (inactive) and -0.743 (inactive),-2.77 (inactive) and 0.496 (inactive),0.599 (inactive) and 1.21 (inactive),0.029 (inactive) and -0.21 (inactive),0.512 (inactive) and 0.2 (inactive),0.566 (inactive) and -0.0186 (inactive),0.702 and -0.966,2.56 and 0.144
C=CC[C@@H](O)c1ccc(O)c2ccccc12,0.202 and -0.349,-17.2 (active) and -17.3 (active),-2.06 (inactive) and -2.1 (inactive),-2.37 (inactive) and -3.1 (inactive),1 (inactive) and 1.33 (inactive),-0.508 (inactive) and 0.0761 (inactive),1.2 (inactive) and -0.0099 (inactive),0.635 (inactive) and -0.379 (inactive),-0.947 and -1.55,0.205 and 0.0537
CC(CO)N1C(=O)[C@@H]2C3C(=O)OCCC=C[C@H]3OC23C=CCN(C(C)(C)C)C(=O)[C@@H]13 (stereo not given in full),-0.0539 and 0.0517,1.97 (inactive) and -0.0328 (inactive),-1.28 (inactive) and -0.719 (inactive),-7.96 (inactive) and -3.06 (inactive),-0.317 (inactive) and 0.329 (inactive),1.01 (inactive) and -1.12 (inactive),-0.57 (inactive) and -0.149 (inactive),-0.672 (inactive) and -0.246 (inactive),-0.896 and -0.817,-0.157 and 0.517
C=CCN(C(=O)C1N(CCCCCCO)C(=O)C2C(C(=O)O)C3C=CC21O3)c1ccc(OC)cc1 (stereo not given),0.831 and 0.525,-2.35 (inactive) and -2.45 (inactive),1.04 (inactive) and -0.294 (inactive),-1.78 (inactive) and -2.48 (inactive),-0.401 (inactive),-1.53 (inactive) and -0.292 (inactive),1.15 (inactive) and 0.43 (inactive),1.16 (inactive) and 0.716 (inactive),1.37 and 0.372,-0.0492 and 0.0972
C=CCN(Cc1ccccc1)C(=O)C1N(CCOCCO)C(=O)C2C(C(=O)O)C3C=CC21O3 (stereo not given),0.649 and -0.0686,-1.56 (inactive) and 0.494 (inactive),1.22 (inactive) and -0.234 (inactive),-3.5 (inactive) and -0.648 (inactive),-0.18 (inactive),-1.46 (inactive) and 0.356 (inactive),1.55 (inactive) and 0.0673 (inactive),1.05 (inactive) and -0.12 (inactive),0.795 and -0.418,-0.02 and -0.291
CCCCCN1CC=CC23O[C@@H]4C=CCCOC(=O)C4[C@H]2C(=O)N(C(C)CO)[C@@H]3C1=O (stereo not given in full),1.77 and 0.86,-0.252 (inactive) and 1 (inactive),1.24 (inactive) and -0.0383 (inactive),-1.97 (inactive) and -0.391 (inactive),-0.193 (inactive) and 0.0683 (inactive),-0.0686 (inactive) and 0.825 (inactive),0.213 (inactive) and 0.0972 (inactive),-0.123 (inactive) and -0.105 (inactive),1.18 and -0.0579,0.216 and -0.323
C=C[C@@H](OC)[C@H](O)c1ccc(OC)c(O)c1,-0.246 and 0.49,-1.28 (inactive) and -1.67 (inactive),-0.72 (inactive) and 0.989 (inactive),0.229 (inactive) and -0.344 (inactive),0.152 (inactive),0.119 (inactive) and -1.5 (inactive),-0.0985 (inactive) and 1.78 (inactive),-0.489 (inactive) and 1.38 (inactive),-1.04 and 0.51,-0.319 and -0.148
C[N+](C)(C)CCCCNC(=O)[C@@H]1C[C@@H]2C(=O)N[C@@H](CCCC[N+](C)(C)C)C(=O)N2[C@@H]1c1cccc(OCCO)c1,-0.249 and -0.0346,0.962 (inactive) and 0.187 (inactive),0.405 (inactive) and 0.349 (inactive),-30.9 (active) and -30.3 (active),-0.239 (inactive) and 0.022 (inactive),1.57 (inactive) and 0.24 (inactive),0.113 (inactive) and -0.132 (inactive),-0.0555 (inactive) and 0.517 (inactive),0.399 and 0.607,1.01 and -0.22
CCOC(=O)c1ccc(NC(=O)O[C@H]2[C@H](OC(=O)Nc3ccccc3)[C@H](OC(=O)Nc3ccccc3)[C@@H](OC)O[C@@H]2CO)cc1,-1.03 and -1.82,0.645 (inactive) and -0.301 (inactive),-1.75 (inactive) and -3.01 (inactive),-0.299 (inactive) and -0.597 (inactive),2.37 (inactive) and 1.74 (inactive),2.14 (inactive) and 0.971 (inactive),-0.468 (inactive) and 0.363 (inactive),0.496 (inactive) and -0.189 (inactive),-1.53 and -2.7,0.23 and 0.108
CC(C)=NOC[C@@H](O)COCc1ccco1,-0.907,0.14 (inactive),-1.09 (inactive),0.102 (inactive),-0.324 (inactive),0.534 (inactive),0.745 (inactive),0.41 (inactive),-1.11,0.0576
COC(=O)C1=C(C)N(Cc2ccccc2)C2=C(C(C)=O)[C@H](c3ccccc3)[C@@](O)(C(=O)OC)C(=O)N2[C@@H]1c1ccccc1,1.38 and 0.559,-2.41 (inactive) and -3.21 (inactive),1.07 (inactive) and 0.983 (inactive),0.523 (inactive) and -1.82 (inactive),1.08 (inactive),-0.107 (inactive) and -3.5 (inactive),1.32 (inactive) and 0.552 (inactive),0.972 (inactive) and -1.35 (inactive),1.27 and 0.0662,0.0177 and -0.244
CC(C)OC(=O)C=C1C[C@@H](c2ccccc2)O[C@@H](c2ccccc2)O1,0.0904 and -0.562,-1.21 (inactive) and -0.385 (inactive),0.468 (inactive) and -3.15 (inactive),-0.125 (inactive) and -1.68 (inactive),0.533 (inactive) and 0.394 (inactive),0.306 (inactive) and 0.904 (inactive),-0.65 (inactive) and -0.601 (inactive),0.945 (inactive) and 0.907 (inactive),1.54 and -2.33,-0.13 and 0.013
CC(C)[Si]1(C(C)C)OCc2cc(CCCc3cc4c(c(CCc5ccccc5)n3)[Si](C(C)C)(C(C)C)OC4)nc(CCc3ccccc3)c21,0.926 and -0.531,-15.4 (active) and 0.852 (inactive),-0.78 (inactive) and -0.186 (inactive),-0.351 (inactive) and 0.681 (inactive),0.35 (inactive),-0.656 (inactive) and 0.13 (inactive),1.87 (inactive) and -0.184 (inactive),1.19 (inactive) and -0.0698 (inactive),0.583 and -1.16,-0.0095 and -0.111
COC(=O)C1=C(C)N(Cc2ccccc2)[C@]23O[C@](C(=O)OC)(C(=O)N2[C@@H]1c1ccccc1)[C@H]1C(=O)N(C)C(=O)[C@H]13,0.101 and 1.13,-0.974 (inactive) and -1.6 (inactive),0.856 (inactive) and 0.302 (inactive),0.207 (inactive) and 0.467 (inactive),-1.59 (inactive),1.09 (inactive) and -0.535 (inactive),-0.34 (inactive) and 0.732 (inactive),0.207 (inactive) and 0.764 (inactive),0.389 and -0.0962,0.072 and 2.05
